Inconclusive results are not listed. Values without a mark were called inactive. Calls come from the whole dose curve; as a rule, active = well fitted inhibition curve with a large enough effect; inconclusive = small, poorly fitted or top-dose-only effect, or effect the other way; inactive = flat fitted curve, though single readings scatter.
What follows are compounds tested against ATP-dependent 6-phosphofructokinase (Trypanosoma brucei brucei) (UniProt O15648) (assay: qHTS Assay to Find Inhibitors of T. brucei phosphofructokinase: hit validation (AID 492961;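 note: luminescence reports ADP formed as PFK phosphorylates fructose-6-phosphate with ATP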)). Conditions: T. brucei PFK, ADP-Glo luminescence; series mostly up to 51.4 µM; activity change, negative = inhibition: at the top concentration.
Sequence of ATP-dependent 6-phosphofructokinase (Trypanosoma brucei brucei) (O15648 whole entry, looked up): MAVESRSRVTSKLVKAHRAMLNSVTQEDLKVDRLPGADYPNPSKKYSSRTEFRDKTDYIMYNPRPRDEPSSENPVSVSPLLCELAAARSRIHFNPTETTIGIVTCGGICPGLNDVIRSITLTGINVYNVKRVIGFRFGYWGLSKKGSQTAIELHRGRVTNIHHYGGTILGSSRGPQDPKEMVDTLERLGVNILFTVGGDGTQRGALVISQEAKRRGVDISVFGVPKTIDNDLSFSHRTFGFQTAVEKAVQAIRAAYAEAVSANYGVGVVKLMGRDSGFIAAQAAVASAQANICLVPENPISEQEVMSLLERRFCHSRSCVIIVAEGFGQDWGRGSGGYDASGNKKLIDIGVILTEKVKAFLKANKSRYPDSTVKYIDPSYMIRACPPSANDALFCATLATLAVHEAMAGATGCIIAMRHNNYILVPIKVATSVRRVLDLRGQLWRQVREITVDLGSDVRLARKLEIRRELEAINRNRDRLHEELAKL
Method in brief: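 Inhibition of parasite PFK is measured as reduced ADP formation, quantified via luciferase after ATP depletion. Assay used 0.1 mM ATP, 0.5 mM F6P, 1.25 nM enzyme, 45 min incubation.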
% is set by controls: 0 for no effect and ±100 for the full control effect.

Structure (SMILES) | activity change, negative = inhibition
CCCCCCCCCCCCCCCCOP(=O)([O-])OCC[N+](C)(C)C | 8.38%
CCCCCCCCCCCCCCNCCO | 3.03%
CCC(=O)c1c(O)cc(O)cc1O | -1.13%
CC[N+](CC)(CCNC(=O)C(=O)NCC[N+](CC)(CC)Cc1ccccc1Cl)Cc1ccccc1Cl | -1.37%
CC(=O)Nc1c(I)cc(I)c(C(=O)O)c1I | 0.612%
O=c1ccc2ccccc2o1 | -0.189%
Cc1c(C)n(CCN(C)C)c2ccc(C(=O)OCCN(C)C)cc12 | 2.02%
Cc1c(C)n(Cc2ccccc2)c2ccc(C(=O)OCCN(C)C)cc12 | -5.3%
COc1cccc(CCc2ccccc2OCC(CN(C)C)OC(=O)CCC(=O)O)c1 (configuration not stated) | -0.804%
O=C(COc1ccc(Cl)cc1)N1CCN(Cc2ccc3c(c2)OCO3)CC1 | 1.03%
CN(C)CCCOc1nn(Cc2ccccc2)c2ccccc12 | -3.46% [at 24.3 µM]
Cc1ccc(O)c2ncccc12 | 5.94%
COc1cc(C(=S)N2CCOCC2)cc(OC)c1OC | -12.7%
CC(=O)Oc1ccc(C(=C2CCCCC2)c2ccc(OC(C)=O)cc2)cc1 | 3.65%
O=C(O)CCCCC(=O)O | -3.38%
CCOC(=O)n1ccn(C)c1=S | 6.87% [at 24.3 µM]
CC(=O)N(O)CCCCCNC(=O)CCC(=O)N(O)CCCCCNC(=O)CCC(=O)N(O)CCCCCN | -10.3% [at 24.3 µM]
CCOC(=O)c1cccc(N)c1 | -7.68%
CC(Cc1cccc(C(F)(F)F)c1)NCCOC(=O)c1ccccc1 (configuration not stated) | 1.64%
CCN(CC)C(=O)N1CCN(C)CC1 | -4.61% [at 24.3 µM]
COc1c(C)c2c(c(O)c1C/C=C(\C)CCC(=O)O)C(=O)OC2 | 2.45% [at 24.3 µM]
CC(O)(P(=O)(O)O)P(=O)(O)O | -4.18%

— PubChem BioAssay (NCATS)
